For the assay, the system named is VDR:RXRa (NR concentration 270 nM, RXRa partner concentration 90 nM). Description: PBM binding z-score (relative to random genomic background probes); higher = stronger binding; sequences stand for … in GC…GCGATTGACAGCGTAGAATGAAGG
The procedure:
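Protein-binding microarray (Agilent 4x180K custom design, double-stranded 60-nt probes: 5' GC cap, 34-nt variable region, 24-nt constant primer region; full probe sequence given). Purified or IVT nuclear receptor:RXRα heterodimers (3:1 NR:RXRα, mostly 270:90 nM) or homodimers were incubated for 1 h in PBS with 2% milk and no ligand, then detected with Alexa488 antibodies. Fluorescence from o1-orientation probes (~5 replicates averaged) was converted to z-scores against 500 random hg19 background probes. Variable regions are seed direct-repeat (DR0–DR5) sites, all their single-nucleotide variants and half-site ablations.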
Sequence TTTCCAAGGTGAAGGTCGTTGATCCCTCTGTAGA showed a PBM binding z-score of 1.45. The same measure for TCATATAGGTAAATGCAAGGTGAAAGTCCGATCT: 1.37. The same measure for ACAGACAGGTGATGCAGGTAACTCAGGCTATCAT: -0.283; for GCGAATGGGGCATCAGCAGGTTACCATAACTTAA: -0.212. With TCGAGTAGGTTAGGGGCATTGAGAATGGCGTCGA, the PBM binding z-score came to 0.491. The value for TCATATAGGTAAACAGGTGAAACTCCGTAAGTTA was 1.19; that for CAAACTAAGTCACAGAGGTCAAAGTCCGTGCGTA was 6.65; that for GCTAGTTGGTCAGTAATAGGTCACACACCGGTCG was 1.73. Consider CAGCCTAGGTCAAGGCCAGTATAGGAGGAACGTT, for which the PBM binding z-score worked out at 1.3. The same measure for CCGACTGGGTCAGAAAGGTTACCATACCATCCGG: 4.2; for GCGACTGCGGCATCAGCAGGTTACCATAACTTAA: -0.5. Turning to CCGACTGGGGCAGAAAGGTTACCAGACCATCCGG, the PBM binding z-score was 0.696. The same measure for CGTTCAAGGTCAATGCTAGGTCAGTGAAAGCATT: 4.78. As to CCTAGTTGGTTAGGAGGTCACACACCGGATATGA, the PBM binding z-score was 3.56.

In turn, AGAATGAGGTTACCAAAGATCGGGGAAACGCTTG displayed a PBM binding z-score of 1.3. The value for CTACCAAGGTGAACAAGGCCGTTGATTACTATTC was 3.58; that for ATATCTAGGTTAGCTGGGGTCATTCAGACTAGGC was 6.03; that for TCTCGGAGGACACGAAAGGTAAGAGCTCGACATC was 0.0922.

GCGTCTGGGGCAAAGCAGGTTACCATAAGGTTGG displayed a PBM binding z-score of 0.117. The value for CAAACTAGGTCAAGAGGTCAGAGTCCGCTTCCCG was 4.89; that for CAAACTAAGTCAAAGGTCAAAGTCGAGCCAACCA was 5.35. The value for TCTCGGAGGACACGAAGGTCTGAGCTTTCCAGAG was -0.323; that for CGAACCAGGGCATGAGTTGATAGCAAATGCCGAT was 0.253. The value for CCTTACGGGTCACTCCAGGTTATCGCATCGGAGT was 4.2; that for GTACCAAGGTTAATAGGTCGTTGATGAGTAGGCG was 2.23; that for CCTACGGGGCCATCAGGTCATTGATATCAACGTT was 3.06. Sequence CCGACTGGGGCAAGGTTATCATAACGCACAGCCA yielded a PBM binding z-score of 0.0882. Regarding ATACCAAGGTGATCGTGAGGTCATTGATACTAAC, the PBM binding z-score is 5.31.

Sequence CCTTACGGGTCAAGGTTATAACACGGGTGGTACG registered a PBM binding z-score of 3.51. TCTGCTAGGTCAACTATGGTCAGCTAATCTGCTA: the PBM binding z-score worked out at 2.12. The same measure for TCTGACAGGTGAAGGTAACTCAGGTACGCAGTCG: 0.667; for GCTAGTTGGTCCGTAAAAGGTCACACACCGGTCG: 3.97; for CCGACTGGGGCAAAGGTTACCAAACTCAGTACGA: 1.91. TAGCCTAGGTCAGATCGGGCCATTATACGCTATA had a PBM binding z-score of 1.6.

ATCTCTAGGTAAAAGTTCAGTAAATCCCGAGGAT: the PBM binding z-score is 1.19.

ATCAAAAGGTCGACGAGGTGAGTATACACCGTTT came in with a PBM binding z-score of 5.4. The value for TATACAGGGTCAAAGGCCAGATTACGAATGTCGA was 4.85. The same measure for TAGCCTAGGTCTTTGGGCCAGTATAGTACGCATC: -0.592; for AGTCAAAGTTCAATAGGTAACGTAAGATTCAGCT: 3.71; for ATCTCTACGTAACCAAGTTCAGTGAATGCCGAAC: 1.17.

The values are drawn from the supplement of paper PMC6555819.
